Pf Dd2 inh = blocks in vitro growth of P. falciparum Dd2. P. falciparum Dd2 growth, SYBR Green, 72 h. Potency, µM (highest dose often 28.9 µM), without a hit: top-dose activity, negative = inhibition, hits mostly inhibitors. 120,000 compounds, 4.3% hits; active means well fitted inhibition curve with a large enough effect;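 further: plate controls were DMSO vehicle for no effect and reference drug for full effect; nearly all actives have a fitted effect of over 65% in size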
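Readout: SYBR Green fluorescence, 485 nm excitation, 535 nm emission, after ~16 h lysis at 37C. Before that, Dd2-infected red cells (2.5% hematocrit) grew 72 h with compound, 29 uM top final concentration.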
Numbers without * were called inactive; i = inactive; ! = not active in a repeat; [ ] = remark or other dose. Only a selection was taken, and hits are over-represented in it overall. Potency means the concentration at half of the fitted maximal effect.

SMILES | Pf Dd2 inh
COc1ccc(-c2cc(C(F)(F)F)nc(SCCC(=O)Nc3ccccc3F)n2)cc1 | 28%
O=C(CC1CCCC1)NC1CCN(c2cnn(Cc3ccccc3)c(=O)c2)CC1 | i
O=C(NC1C[C@H]2CC[C@@H](C1)N2C(=O)CC1CCCC1)c1ccncc1 (some centres undefined) | -4%
OC(c1cccc(C(F)(F)F)c1)c1nc(Nc2ccc(F)cc2)n[nH]1 (centres undefined) | -21%[44.1 µM]
COC[C@H]1CCCN1[C@@H]1[C@H](O)[C@H](CO)O[C@@H]1CN(Cc1cccc(Cl)c1)Cc1cccc(Cl)c1 | 0.71µM*
CCN(CCN(C)C)C(=O)c1cn(CC2COc3ccccc3O2)nn1 (centres undefined) | -17%
COc1ccc(Cn2c(CCC(=O)Nc3cc(C)cc(C)c3)nc3cccnc32)cc1 | -20%
COc1ccccc1C(=O)Nc1ccc(C(O)[C@H]2COCC(=O)N2)cc1 (some centres undefined) | -3%[44.1 µM]
COCc1ccc2c(c1)c(OC(C)(C)C(=O)NC1CCC(O)CC1)nn2Cc1ccccc1 (centres undefined) | -16%
Cc1ccc(NC(=O)C2(C)CCCCC(=O)N2)cc1 (centres undefined) | -15%
O=C(Nc1ccc(F)cc1)N1CC2CC(C1)[C@H]1CCCC(=O)N1C2 (some centres undefined) | 11%
COc1ccccc1CNC(=O)[C@@H]1CNC[C@H]1COc1cccnc1 | 20%
CC(C)(N)C(=O)N1CCCC(N2CCN(c3cccc(C(F)(F)F)c3)CC2)C1 (centres undefined) | -1%
COc1ccc(C(=O)N2CC(Oc3ccc(-c4nc(-c5ccccc5)no4)cc3)C2)cc1 | 48%[5.79 µM]
Cc1ccccc1-c1noc(-c2ccc(NCC3CCCO3)c([N+](=O)[O-])c2)n1 (centres undefined) | 8%
CC(C)Oc1cccc(-c2nnc(CCC(=O)N3CCC(Cc4ccccc4)CC3)c(=O)[nH]2)c1 | i
COCc1cc(CC2(NCc3ccc(OC)cc3)COC2)no1 | -12%[44.1 µM]
Cn1c(=O)c2c(nc(SCC(=O)Nc3ccc(OC(F)(F)F)cc3)n2Cc2cccc(C(F)(F)F)c2)n(C)c1=O | 11µM*
CCn1cc(S(=O)(=O)NCC2Cn3cccc3C(=O)N2CCOC)cn1 (centres undefined) | -10%
Cc1cccc2ncc(C(=O)NCc3cc4n(n3)CCCNC4)c(=O)n12 | 3%
COc1ccc(CCNc2nc3c(c(=O)n(C)c(=O)n3C)n2Cc2ccccc2Cl)cc1OC | i
Cc1ccc(CNC(=O)c2noc(-c3ccc(F)cc3)n2)cc1 | 88%
Cc1ccccc1OCC(=O)Nc1ccc2nc(SCCOc3ccccc3)sc2c1 | -10%
NC(=O)[C@@H]1CN(C(=O)CCn2cccn2)C[C@H]1COc1ccccc1 | -7%
COC(=O)c1ccc2nc(C[C@@H]3C[C@@H](C(C)C)[C@H](CNS(=O)(=O)c4ccccc4)C=C3C)[nH]c2c1 | 10µM*
SMILES | Pf Dd2 inh
CC(C)NC(=O)CC1Sc2ncccc2N(C)C1=O (centres undefined) | 3%
O=C(N[C@@H]1CN(Cc2c(F)cccc2Cl)C[C@H]1CO)C1CC1 | -8%
COc1ccc(N2CCN(C(=O)CN3CCSc4ccccc43)CC2)cc1 | 7%
COc1cccc(-c2ccc(CN3CCCC(c4nc5ccc(C)cc5c(=O)[nH]4)C3)cc2)c1 (centres undefined) | 7.9µM*!
CCc1noc(-c2cn(C3CCCN(C(=O)c4ccc(F)c(F)c4)C3)nn2)n1 (centres undefined) | i
COc1ccc(-c2cc(C[C@H]3CNCC[C@H]3CC(=O)N3CCOCC3)no2)cc1 | 9%[44.1 µM]
COc1ccc(-c2ccc3nnc(CNC(=O)c4ccc(C)c(C)c4)n3n2)cc1 | -22%
CC[C@H]1CN(C(C)=O)CC[C@H]1CC(=O)NCCOC | -19%[44.1 µM]
COc1cc(Nc2nc(SCC(=O)c3ccc(Cl)c(Cl)c3)nc3ccccc23)cc(OC)c1 | -7%
CNC(=O)[C@@H](c1ccccc1F)N1CCC[C@H]1C(=O)N1CCOCC1 | -7%[44.1 µM]
COc1ccc(N2CCN(c3cc(C)nc4nc(-c5ccc(C)cc5)nn34)CC2)cc1 | -10%
Cc1ccccc1Cn1cc(-c2ccncc2)cc1C(=O)N1CCCC(C)C1 (centres undefined) | 10µM*
CCCOc1ccc(CN2C[C@@H]3C(=O)N(C)C(=O)[C@@H]3C2)cc1OC | 20%
Cc1ccc(N2CCN(C(=O)c3cnn(-c4ccc(F)cc4F)c3C3CCN(C(=O)OC(C)(C)C)CC3)CC2)c(C)c1 | 7.9µM*
CCCc1noc(-c2ccn3c(CNC(=O)c4ccc(C)cc4C)nnc3c2)n1 | -7%
O=c1[nH]c(C2CCN(Cc3cccs3)CC2)nc2ccc(F)cc12 | -6%
COCC(=O)NC1(Cc2cc(-c3ccc(OC)cc3)on2)COC1 | -3%[44.1 µM]
CCOC(=O)c1oc2ccc(S(=O)(=O)NCC3Cn4cccc4C(=O)N3C)cc2c1C (centres undefined) | 13µM*
COc1cc(Nc2nc(-c3ccccc3F)no2)cc(OC)c1OC | 13µM*
O=C(NC1CCN(c2cc(-c3ccc(F)cc3)[nH]n2)C1)c1cccc(F)c1 (centres undefined) | i
CCn1cc(CN2CCC(N3C(=O)C4(CCCC4)C3c3ccccc3)CC2)cn1 (centres undefined) | 1.6µM*
COc1ccc(CNC(=O)[C@H]2O[C@H](CCN3CCCC3)CC[C@@H]2O)cc1 | -7%[44.1 µM]
Cc1ccc(-c2nnc(C3CN(C(=O)c4ccc(F)c(F)c4)CC34CCOCC4)o2)cc1 (centres undefined) | 2%
CC(=O)N1CCC(Cc2ccc(C(N)=O)cc2)CC1 | 12%
COc1ccc(-c2nc(C)nc3c2CCN(Cc2ccc(F)cc2)CC3)cc1 | i
SMILES | Pf Dd2 inh
CCOc1ccc2oc(=O)cc(CN3CCN(C(=O)c4cccc(Cl)c4)CC3)c2c1 | i
O=C(c1ccc2c(c1)N(Cc1ccccc1)C(=O)c1ccccc1S2(=O)=O)N1CCCCCC1 | 4µM*
COc1ccc(-c2[nH]nc3ncc(-c4ccccc4F)nc23)c(C)c1 | i
Cc1ccccc1Cn1c2ccccc2c2cnn(CC(=O)NC3CCCCCC3)c(=O)c21 | 12%
COc1cccc(NC(=O)Cn2c(=O)n(-c3ccccc3)c(=O)c3c4c(sc32)CCCC4)c1 | i
Cc1cc(NC(=O)N2CCCC(Cn3c(C)nc4cccnc43)C2)ccc1Br (centres undefined) | -18%
CCCCN1C(=O)[C@@H]2C[C@@H](O)CN2C2(CN(Cc3cccnc3)C2)C1=O | 35%[44.1 µM]
COCCn1nc2n(c1=O)CCN(C(=O)c1ncccc1C)CC2 | i
Cc1nn(C)c(C)c1NC(=O)CC[C@H]1NC(=O)c2ccccc2NC1=O | -24%
CCN1CCN(CCNC(=O)[C@H]2CCC[C@H]2NC(=O)c2ccncc2)CC1 | 6%
COC(=O)c1ccc(OCC2c3cc(OC)c(OC)cc3CCN2C(=O)COc2ccc(Cl)cc2)cc1 (centres undefined) | 10µM*
CCOc1ccccc1C1C(C(=O)Nc2ccccc2OC)=C(C)Nc2nc3ccccc3n21 (centres undefined) | -19%
Cc1ccc(C2Cn3nnc(C(=O)N4CCC(C(=O)Nc5ccc(Cl)c(C)c5)CC4)c3CO2)cc1 (centres undefined) | i
Cc1ccc(NC(=O)Nc2csc3c2CCCC3)c(C)c1 | i[5.79 µM]
O=C(Nc1cccc(Cl)c1F)N1CCC(n2cnnc2C2CC2)C1 (centres undefined) | -29%
CCc1nc2c(c(-c3ccc(Cl)cc3)n1)CN(Cc1ccc(OC)cc1)CC2 | 11µM*
Cc1ccccc1C(=O)Nc1ccc2nc(SCCOc3ccccc3)sc2c1 | i
COc1ccccc1Cc1nc2ccccc2[nH]c1=O | 45%
O=[S+]([O-])(Nc1cccnc1)c1ccc2c(c1)OCCN(Cc1ccccc1F)C2 | -18%[44.1 µM]
Cc1nn2c(c1-c1ccccc1OCc1ccccc1)N(C(=O)C(C)C)CCC2 | i
CC(=O)NC1(C)CCN(Cc2cnc(-c3cccc(N4CCOCC4)c3)s2)CC1 | 0%[44.1 µM]
COc1cccc(C(=O)N[C@H]2[C@H](O)[C@H](O)C[C@@H]2c2cccnc2)c1 | 10%[44.1 µM]
